Tests used:
Experiment in all cases: log2 ratio of Biotin-Ahx-Ub-VS probe labelling (fragment/DMSO); higher = less target engagement (more negative = stronger competition), active = hit call of the paper (q ≤ 0.05, log2 ratio ≤ -1)
Settings in all cases: compound concentration: 200 uM; treatment time: 3 h
USP19 = target: T1, USP19 (UniProt O94966)
T1 sequence (whole entry): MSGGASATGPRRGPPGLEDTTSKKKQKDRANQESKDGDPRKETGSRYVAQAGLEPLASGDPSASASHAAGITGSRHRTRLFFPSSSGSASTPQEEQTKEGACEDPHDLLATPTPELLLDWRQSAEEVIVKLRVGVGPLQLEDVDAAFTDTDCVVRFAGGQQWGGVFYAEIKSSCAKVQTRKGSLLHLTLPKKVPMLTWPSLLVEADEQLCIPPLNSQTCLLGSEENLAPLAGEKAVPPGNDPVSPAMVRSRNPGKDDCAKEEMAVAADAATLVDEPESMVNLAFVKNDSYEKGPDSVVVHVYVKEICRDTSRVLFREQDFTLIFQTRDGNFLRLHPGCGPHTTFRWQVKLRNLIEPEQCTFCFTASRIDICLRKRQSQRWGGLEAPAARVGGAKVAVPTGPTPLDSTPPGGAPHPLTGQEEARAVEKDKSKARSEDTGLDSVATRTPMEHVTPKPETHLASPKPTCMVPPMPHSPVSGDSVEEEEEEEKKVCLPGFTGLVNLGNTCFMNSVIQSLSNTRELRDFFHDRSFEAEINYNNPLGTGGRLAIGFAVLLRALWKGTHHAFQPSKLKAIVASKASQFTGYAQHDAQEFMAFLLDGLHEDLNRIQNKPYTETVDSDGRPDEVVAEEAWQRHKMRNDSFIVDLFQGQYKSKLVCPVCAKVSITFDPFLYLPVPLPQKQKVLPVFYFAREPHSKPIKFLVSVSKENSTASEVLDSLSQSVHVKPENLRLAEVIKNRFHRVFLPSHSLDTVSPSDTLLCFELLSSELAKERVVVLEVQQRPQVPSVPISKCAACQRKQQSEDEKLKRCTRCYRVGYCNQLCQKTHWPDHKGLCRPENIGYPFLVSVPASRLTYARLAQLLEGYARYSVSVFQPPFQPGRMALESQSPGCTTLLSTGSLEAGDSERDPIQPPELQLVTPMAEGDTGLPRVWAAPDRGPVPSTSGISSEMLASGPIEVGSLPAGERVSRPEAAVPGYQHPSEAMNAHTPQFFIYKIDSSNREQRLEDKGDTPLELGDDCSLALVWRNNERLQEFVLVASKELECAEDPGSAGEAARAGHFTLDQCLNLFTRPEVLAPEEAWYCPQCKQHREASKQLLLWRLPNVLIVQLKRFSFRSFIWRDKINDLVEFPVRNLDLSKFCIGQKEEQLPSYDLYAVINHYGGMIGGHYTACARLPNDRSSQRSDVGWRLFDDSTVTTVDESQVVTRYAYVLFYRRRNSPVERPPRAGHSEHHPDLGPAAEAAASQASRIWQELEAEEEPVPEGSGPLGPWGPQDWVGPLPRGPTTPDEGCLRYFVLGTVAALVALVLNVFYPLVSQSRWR
Procedure, shortened: (§1)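 HEK293T lysate (495 µg per sample, in Tris/CHAPS/IGEPAL buffer with protease inhibitors) was treated in triplicate with fragment at 200 µM or with DMSO for 3 h. It was then treated with Biotin-Ahx-Ub-VS (0.5 µM final) for 1 h. Labelled DUBs were NeutrAvidin-enriched, digested with LysC and trypsin, and run by diaPASEF LC-MS/MS. Spectronaut label-free quantities were global-median-normalised. Values are average log2 ratios fragment/DMSO by unpaired t-test, using proteins with ≥2 unique peptides.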

USP22 = target: T2, USP22 (UniProt Q9UPT9)
T2 sequence (whole entry): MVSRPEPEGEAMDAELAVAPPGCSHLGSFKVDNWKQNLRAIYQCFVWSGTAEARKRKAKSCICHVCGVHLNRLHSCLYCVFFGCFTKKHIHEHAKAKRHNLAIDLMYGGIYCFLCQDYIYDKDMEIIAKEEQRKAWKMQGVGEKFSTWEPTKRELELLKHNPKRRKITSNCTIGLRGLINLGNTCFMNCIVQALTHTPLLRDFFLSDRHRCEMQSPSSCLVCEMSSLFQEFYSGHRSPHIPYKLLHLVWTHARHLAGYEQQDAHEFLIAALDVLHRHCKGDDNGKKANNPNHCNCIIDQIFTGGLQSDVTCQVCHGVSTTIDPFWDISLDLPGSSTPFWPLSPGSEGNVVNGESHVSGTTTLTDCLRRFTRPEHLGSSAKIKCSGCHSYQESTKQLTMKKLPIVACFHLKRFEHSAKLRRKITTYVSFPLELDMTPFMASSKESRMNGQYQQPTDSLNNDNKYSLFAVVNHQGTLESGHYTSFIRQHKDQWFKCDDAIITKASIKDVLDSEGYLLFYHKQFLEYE
Procedure, shortened: as §1

USP24 = USP24 (UniProt Q9UPU5)
Procedure, shortened: as §1

USP25 = target: T3, USP25 (UniProt Q9UHP3)
T3 sequence (whole entry): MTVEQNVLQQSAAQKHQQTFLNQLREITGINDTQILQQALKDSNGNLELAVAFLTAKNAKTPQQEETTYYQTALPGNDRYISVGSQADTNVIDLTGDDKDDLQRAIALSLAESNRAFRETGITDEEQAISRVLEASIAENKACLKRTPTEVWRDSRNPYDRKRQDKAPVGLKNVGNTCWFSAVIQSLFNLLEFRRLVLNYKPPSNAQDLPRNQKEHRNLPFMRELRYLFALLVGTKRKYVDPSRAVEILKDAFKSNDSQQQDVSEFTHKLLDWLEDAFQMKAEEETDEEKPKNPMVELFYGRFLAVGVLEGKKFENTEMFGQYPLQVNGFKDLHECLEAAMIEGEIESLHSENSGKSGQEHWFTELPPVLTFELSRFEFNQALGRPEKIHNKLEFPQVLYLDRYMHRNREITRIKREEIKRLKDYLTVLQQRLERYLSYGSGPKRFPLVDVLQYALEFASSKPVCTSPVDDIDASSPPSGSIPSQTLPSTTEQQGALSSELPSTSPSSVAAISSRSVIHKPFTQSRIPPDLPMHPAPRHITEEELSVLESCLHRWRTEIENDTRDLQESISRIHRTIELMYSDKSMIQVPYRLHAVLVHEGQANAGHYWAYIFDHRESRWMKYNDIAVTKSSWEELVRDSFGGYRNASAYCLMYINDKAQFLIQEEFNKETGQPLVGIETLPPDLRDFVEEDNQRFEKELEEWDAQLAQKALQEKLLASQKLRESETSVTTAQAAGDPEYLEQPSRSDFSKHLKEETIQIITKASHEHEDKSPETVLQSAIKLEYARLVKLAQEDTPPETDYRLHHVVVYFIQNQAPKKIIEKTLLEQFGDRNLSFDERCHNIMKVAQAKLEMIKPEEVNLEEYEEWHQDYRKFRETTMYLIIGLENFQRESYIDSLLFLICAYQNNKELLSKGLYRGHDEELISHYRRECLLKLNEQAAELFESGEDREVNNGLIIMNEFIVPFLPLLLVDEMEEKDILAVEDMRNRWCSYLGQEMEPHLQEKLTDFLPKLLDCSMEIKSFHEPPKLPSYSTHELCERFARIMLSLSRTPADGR
Procedure, shortened: as §1

USP28 = target: T4, USP28 (UniProt Q96RU2)
T4 sequence (whole entry): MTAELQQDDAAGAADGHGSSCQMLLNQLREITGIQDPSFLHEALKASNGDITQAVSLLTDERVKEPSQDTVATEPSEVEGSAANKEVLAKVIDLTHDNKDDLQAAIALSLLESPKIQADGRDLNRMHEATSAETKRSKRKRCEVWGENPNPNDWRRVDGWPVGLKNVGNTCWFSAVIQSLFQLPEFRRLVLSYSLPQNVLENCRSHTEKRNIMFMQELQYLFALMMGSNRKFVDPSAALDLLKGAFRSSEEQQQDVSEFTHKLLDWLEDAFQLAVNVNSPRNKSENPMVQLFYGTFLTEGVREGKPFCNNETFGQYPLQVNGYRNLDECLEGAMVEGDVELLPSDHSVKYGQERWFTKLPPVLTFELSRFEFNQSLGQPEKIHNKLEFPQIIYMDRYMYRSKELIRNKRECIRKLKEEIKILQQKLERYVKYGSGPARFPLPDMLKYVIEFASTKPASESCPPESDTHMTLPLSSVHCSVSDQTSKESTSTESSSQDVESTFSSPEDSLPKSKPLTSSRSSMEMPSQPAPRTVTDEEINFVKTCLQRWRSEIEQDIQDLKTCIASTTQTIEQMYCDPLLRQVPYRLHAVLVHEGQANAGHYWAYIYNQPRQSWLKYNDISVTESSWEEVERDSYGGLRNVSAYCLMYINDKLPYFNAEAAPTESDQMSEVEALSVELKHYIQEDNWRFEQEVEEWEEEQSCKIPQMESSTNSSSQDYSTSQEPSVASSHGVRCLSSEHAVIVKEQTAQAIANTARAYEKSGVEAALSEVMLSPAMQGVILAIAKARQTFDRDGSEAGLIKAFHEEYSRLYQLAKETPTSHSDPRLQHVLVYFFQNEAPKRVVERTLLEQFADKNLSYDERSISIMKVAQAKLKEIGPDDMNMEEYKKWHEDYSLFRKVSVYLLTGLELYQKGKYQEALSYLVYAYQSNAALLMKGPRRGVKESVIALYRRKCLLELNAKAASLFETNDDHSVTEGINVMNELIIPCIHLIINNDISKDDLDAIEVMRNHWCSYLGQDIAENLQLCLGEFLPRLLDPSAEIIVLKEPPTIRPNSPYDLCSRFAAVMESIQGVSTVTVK
Procedure, shortened: as §1

Measured: log2 ratio of Biotin-Ahx-Ub-VS probe labelling

Sequence of USP24 (Q9UPU5 whole entry): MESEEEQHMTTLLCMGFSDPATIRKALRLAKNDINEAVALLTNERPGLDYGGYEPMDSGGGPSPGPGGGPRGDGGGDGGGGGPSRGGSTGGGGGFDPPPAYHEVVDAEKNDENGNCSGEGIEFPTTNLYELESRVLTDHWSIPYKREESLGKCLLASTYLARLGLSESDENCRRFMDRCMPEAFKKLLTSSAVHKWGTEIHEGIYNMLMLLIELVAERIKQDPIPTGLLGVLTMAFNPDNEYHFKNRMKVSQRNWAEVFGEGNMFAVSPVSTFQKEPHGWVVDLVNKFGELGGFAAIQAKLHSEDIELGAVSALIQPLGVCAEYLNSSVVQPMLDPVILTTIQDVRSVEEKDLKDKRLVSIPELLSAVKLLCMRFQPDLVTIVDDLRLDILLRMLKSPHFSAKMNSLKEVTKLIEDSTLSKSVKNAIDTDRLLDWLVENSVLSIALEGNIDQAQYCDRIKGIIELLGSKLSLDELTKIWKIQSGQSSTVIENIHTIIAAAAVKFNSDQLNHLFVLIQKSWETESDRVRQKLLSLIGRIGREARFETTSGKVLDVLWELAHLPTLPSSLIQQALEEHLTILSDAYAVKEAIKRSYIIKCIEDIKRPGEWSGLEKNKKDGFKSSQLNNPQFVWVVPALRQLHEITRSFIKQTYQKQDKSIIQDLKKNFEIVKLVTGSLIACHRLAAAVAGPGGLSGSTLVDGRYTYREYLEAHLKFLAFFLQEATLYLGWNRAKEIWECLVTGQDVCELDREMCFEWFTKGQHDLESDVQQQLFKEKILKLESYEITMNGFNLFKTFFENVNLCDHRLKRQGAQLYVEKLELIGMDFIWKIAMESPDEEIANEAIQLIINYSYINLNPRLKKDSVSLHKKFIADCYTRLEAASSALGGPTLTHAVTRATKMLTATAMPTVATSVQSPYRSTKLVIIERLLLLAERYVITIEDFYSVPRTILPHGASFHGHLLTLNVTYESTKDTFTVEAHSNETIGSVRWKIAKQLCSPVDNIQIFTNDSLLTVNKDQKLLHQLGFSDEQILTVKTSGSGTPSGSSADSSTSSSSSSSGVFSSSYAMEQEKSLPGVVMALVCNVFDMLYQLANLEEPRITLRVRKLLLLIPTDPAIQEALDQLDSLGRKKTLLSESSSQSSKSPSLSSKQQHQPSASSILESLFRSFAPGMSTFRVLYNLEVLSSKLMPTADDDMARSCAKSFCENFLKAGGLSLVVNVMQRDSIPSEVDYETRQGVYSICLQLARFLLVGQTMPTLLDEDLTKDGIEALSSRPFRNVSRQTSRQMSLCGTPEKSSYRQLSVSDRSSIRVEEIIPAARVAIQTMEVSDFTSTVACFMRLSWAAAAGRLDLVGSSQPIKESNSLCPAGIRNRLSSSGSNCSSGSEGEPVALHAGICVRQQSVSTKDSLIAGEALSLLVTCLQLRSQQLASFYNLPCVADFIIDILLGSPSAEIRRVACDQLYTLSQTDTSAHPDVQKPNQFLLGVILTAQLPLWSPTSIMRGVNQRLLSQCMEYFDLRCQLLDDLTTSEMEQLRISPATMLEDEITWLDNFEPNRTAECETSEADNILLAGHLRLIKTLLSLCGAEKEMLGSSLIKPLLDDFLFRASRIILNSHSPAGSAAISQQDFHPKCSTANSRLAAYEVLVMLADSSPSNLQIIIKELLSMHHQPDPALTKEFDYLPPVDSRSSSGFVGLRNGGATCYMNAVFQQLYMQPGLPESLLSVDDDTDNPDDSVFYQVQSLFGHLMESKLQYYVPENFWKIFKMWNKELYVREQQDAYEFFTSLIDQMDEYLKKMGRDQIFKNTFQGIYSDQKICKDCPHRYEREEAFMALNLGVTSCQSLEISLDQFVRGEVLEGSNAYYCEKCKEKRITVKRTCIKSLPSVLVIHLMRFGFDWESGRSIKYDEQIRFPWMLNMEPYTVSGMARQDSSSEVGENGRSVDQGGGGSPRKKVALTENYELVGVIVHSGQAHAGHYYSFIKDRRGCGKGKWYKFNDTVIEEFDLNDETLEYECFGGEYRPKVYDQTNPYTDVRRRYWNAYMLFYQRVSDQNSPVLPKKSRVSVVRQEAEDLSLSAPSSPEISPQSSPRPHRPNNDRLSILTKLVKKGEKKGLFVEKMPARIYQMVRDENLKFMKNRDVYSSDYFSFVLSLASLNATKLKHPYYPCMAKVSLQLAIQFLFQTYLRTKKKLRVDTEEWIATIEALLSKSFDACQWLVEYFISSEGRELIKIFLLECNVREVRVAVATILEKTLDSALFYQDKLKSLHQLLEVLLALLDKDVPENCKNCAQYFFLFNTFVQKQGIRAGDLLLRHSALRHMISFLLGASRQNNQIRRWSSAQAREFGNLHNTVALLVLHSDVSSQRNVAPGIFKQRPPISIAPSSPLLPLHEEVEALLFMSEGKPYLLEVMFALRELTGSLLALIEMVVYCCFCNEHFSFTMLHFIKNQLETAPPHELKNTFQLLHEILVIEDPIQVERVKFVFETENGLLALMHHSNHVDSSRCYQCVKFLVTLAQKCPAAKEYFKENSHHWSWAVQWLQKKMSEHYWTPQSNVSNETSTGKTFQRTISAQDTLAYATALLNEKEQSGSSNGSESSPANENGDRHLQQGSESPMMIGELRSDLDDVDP

O=C(CCl)N1CC2(CCOCC2)C1
inactive: USP19 -0.144 | USP22 0.0357 | USP24 -0.194 | USP25 -0.275 | USP28 -0.375

From the supplement of paper PMC11732987, “Enantioselective OTUD7B fragment discovery through chemoproteomics screening and high-throughput optimisation” (Communications Chemistry, 2025)
